Test results taken from the supplement of paper PMC11001985.

Compound: C#CCNC(=O)CCSSCCC(=O)NCCc1ccc(C=O)c(C=O)c1
Assay: lysine labeling ratio R10:1 (500 µM / 50 µM probe), SILAC-ABPP in living cells; higher = lower intrinsic lysine reactivity toward the probe, active = 2 or less
Settings: HeLa; probe concentrations 500 vs 50 µM
Experimental: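 Living HeLa cells (SILAC light/heavy) in PBS at room temperature were labeled with 50 µM versus 500 µM of the lysine-reactive, reductant-cleavable probe OPA-S-S-alkyne (SILAC labeling time not stated). Probe-modified peptides were CuAAC-biotinylated, captured on neutravidin and eluted with DTT/IAA, then quantified by LC-MS/MS. R = median peptide ratio per lysine (500/50 µM), combined over 3 forward and 3 reverse SILAC replicates. Ratios are capped at 20; R < 2 = hyper-reactive.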

Chain of UniProt P08069 (P08069 whole entry, looked up): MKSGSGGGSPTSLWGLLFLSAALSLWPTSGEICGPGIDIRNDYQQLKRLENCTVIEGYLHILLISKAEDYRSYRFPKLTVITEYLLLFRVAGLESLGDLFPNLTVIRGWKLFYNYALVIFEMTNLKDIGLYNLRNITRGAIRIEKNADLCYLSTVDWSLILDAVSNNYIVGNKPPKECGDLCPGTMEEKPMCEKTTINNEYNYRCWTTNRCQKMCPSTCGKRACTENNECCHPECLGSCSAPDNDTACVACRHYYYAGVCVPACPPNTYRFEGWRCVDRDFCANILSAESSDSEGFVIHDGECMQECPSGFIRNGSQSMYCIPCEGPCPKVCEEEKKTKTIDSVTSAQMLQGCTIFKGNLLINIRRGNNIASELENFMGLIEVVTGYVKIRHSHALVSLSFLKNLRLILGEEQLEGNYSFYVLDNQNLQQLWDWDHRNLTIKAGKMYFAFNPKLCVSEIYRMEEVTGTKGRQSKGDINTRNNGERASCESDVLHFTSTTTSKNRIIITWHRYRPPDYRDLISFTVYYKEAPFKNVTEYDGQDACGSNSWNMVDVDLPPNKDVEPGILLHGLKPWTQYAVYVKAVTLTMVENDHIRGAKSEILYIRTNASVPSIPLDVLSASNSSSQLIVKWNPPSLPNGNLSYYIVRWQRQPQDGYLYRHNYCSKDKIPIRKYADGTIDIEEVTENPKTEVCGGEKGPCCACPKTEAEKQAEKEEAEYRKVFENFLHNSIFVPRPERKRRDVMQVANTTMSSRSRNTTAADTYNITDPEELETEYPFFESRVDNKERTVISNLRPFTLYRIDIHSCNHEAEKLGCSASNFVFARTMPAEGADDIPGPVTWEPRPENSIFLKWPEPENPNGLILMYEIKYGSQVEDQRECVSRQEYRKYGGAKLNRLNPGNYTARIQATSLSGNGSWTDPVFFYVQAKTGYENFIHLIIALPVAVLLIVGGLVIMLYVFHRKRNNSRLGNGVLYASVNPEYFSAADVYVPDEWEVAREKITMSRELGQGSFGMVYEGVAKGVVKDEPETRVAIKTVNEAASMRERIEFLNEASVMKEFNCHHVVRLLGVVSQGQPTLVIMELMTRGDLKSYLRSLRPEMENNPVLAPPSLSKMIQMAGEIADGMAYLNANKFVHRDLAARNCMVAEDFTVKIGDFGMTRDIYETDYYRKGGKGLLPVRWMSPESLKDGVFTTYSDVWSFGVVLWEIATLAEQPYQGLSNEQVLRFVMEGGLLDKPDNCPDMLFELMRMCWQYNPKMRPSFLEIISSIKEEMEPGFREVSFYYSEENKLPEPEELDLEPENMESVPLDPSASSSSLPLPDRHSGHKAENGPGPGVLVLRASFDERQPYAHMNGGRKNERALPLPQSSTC
Chain of UniProt Q08380 (Q08380 whole entry): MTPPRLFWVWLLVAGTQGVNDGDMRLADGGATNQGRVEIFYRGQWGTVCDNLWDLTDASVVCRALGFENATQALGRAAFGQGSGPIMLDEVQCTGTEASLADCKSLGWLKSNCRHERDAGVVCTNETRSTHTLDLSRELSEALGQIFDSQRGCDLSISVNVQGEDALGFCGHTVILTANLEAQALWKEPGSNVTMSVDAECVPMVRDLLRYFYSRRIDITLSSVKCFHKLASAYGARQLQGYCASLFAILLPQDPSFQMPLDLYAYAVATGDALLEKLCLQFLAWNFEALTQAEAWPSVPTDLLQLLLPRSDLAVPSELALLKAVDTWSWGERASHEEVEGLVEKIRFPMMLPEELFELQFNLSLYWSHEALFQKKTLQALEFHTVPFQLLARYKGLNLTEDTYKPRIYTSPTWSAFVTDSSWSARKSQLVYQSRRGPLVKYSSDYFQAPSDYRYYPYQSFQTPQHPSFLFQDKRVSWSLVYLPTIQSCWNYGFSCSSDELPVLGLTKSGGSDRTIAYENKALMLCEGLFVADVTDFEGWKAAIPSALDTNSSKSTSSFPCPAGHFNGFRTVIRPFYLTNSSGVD
Chain of UniProt P04899 (P04899 whole entry): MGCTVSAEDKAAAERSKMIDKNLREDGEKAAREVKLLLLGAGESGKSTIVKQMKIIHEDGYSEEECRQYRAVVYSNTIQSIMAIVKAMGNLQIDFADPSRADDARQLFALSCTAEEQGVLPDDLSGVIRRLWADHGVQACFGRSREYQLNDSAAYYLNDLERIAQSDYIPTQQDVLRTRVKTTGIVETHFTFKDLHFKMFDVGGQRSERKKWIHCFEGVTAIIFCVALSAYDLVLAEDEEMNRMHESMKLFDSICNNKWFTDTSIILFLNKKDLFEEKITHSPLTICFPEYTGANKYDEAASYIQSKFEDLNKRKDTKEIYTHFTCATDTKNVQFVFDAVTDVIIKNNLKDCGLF
Chain of UniProt Q01082 (Q01082 whole entry): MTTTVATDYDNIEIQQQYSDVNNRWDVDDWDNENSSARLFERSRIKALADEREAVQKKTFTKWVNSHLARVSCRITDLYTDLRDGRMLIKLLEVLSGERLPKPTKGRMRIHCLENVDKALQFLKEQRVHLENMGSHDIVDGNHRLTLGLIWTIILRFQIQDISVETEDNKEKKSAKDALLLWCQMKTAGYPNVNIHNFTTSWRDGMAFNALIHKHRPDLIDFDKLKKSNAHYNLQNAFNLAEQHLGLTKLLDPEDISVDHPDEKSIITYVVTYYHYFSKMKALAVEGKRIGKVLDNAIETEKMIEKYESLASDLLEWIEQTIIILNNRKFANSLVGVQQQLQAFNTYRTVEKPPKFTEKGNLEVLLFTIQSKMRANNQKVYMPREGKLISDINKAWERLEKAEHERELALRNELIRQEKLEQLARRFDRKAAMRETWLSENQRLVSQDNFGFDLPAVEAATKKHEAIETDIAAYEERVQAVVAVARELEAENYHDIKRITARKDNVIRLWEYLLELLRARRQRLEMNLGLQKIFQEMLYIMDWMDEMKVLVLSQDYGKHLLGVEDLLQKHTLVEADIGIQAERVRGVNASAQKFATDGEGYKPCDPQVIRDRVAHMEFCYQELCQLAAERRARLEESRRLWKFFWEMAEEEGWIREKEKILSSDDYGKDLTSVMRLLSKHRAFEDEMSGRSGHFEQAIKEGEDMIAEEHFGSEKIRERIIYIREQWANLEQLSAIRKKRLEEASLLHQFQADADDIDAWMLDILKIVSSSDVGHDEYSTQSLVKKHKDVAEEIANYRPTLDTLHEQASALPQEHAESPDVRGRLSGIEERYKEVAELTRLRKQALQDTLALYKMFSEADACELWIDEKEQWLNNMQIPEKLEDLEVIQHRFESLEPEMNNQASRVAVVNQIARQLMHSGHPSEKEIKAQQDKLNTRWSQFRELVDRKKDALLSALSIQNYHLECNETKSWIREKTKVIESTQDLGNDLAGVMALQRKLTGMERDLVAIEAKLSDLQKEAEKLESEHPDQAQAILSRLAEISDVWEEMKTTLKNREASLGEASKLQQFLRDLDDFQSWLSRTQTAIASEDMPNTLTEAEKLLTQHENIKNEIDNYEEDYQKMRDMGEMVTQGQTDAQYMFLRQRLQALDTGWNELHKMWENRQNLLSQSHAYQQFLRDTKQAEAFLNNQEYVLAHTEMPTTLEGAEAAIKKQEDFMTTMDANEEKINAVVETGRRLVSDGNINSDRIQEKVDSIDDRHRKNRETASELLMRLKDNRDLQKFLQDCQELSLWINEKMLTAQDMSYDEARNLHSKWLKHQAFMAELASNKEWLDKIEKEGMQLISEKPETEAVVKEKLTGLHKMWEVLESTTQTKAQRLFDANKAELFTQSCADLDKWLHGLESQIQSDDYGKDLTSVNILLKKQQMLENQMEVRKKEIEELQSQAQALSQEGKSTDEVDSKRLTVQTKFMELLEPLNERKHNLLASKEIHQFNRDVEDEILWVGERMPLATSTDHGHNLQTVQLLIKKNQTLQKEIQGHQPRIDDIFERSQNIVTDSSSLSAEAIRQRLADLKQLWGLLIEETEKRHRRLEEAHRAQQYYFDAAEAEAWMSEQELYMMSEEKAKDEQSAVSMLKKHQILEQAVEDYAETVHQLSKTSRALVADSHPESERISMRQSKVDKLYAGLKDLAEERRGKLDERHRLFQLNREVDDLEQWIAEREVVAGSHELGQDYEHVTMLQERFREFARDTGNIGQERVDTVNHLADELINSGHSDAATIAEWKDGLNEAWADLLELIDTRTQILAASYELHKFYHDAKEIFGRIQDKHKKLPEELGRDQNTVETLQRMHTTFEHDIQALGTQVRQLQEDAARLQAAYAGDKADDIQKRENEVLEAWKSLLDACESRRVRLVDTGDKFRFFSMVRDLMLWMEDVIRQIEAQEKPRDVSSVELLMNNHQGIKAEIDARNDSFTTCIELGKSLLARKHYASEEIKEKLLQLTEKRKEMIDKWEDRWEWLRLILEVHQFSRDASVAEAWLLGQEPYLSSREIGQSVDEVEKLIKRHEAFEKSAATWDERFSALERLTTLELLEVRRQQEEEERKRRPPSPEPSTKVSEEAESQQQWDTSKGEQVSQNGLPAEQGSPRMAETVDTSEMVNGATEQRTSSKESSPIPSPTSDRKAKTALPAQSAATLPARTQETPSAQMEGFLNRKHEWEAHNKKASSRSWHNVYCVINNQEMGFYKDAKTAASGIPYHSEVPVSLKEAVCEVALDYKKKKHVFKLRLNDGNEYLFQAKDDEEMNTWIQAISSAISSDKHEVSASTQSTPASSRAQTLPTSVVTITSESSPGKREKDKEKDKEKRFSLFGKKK
Chain of UniProt P31431 (P31431 whole entry): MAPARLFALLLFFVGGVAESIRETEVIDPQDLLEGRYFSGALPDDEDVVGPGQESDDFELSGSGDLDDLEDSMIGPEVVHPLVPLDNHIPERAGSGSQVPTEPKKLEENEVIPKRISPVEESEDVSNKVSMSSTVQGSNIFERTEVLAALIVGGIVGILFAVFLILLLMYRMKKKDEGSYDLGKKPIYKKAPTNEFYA
Chain of UniProt P16949 (P16949 whole entry): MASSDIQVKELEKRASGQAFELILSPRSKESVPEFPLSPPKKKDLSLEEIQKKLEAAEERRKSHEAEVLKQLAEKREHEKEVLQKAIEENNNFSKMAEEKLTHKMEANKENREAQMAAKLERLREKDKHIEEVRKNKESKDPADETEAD

Lysine labeling ratio R10:1, inactive:
RBMX (lysine site: K163) (UniProt P38159) 3.88
IGF1R (lysine site: K887) (UniProt P08069) 3.44
SPTBN1 (lysine site: K932) (UniProt Q01082) 3.29
ALCAM (lysine site: K76) (UniProt Q13740) 6.62
RPL10A (lysine site: K196) (UniProt P62906) 2.81
SDC4 (lysine site: K104) (UniProt P31431) 3.81
ECE1 (lysine site: K177) (UniProt P42892) 7.91
UniProt P61978 (lysine site: K422) 4.02
ANXA7 (lysine site: K268) (UniProt P20073) 2.89
HSPD1 (lysine site: K133) (UniProt P10809) 3.96
ENG (lysine site: K556) (UniProt P17813) 2.03
CCT8 (lysine site: K318) (UniProt P50990) 2.44
UniProt Q9NYQ6 (lysine site: K2118) 2.31
STMN1 (lysine site: K128) (UniProt P16949) 2.8
CCT2 (lysine site: K82) (UniProt P78371) 2.91
SPTAN1 (lysine site: K1750) (UniProt Q13813) 2.19
COPA (lysine site: K1134) (UniProt P53621) 2.48
UniProt P08727 (lysine site: K168) 4.76
EDIL3 (lysine site: K426) (UniProt O43854) 2.91
MET (lysine site: K189) (UniProt P08581) 3.58
ZMPSTE24 (lysine site: K259) (UniProt O75844) 2.08
ROBO1 (lysine site: K733) (UniProt Q9Y6N7) 5.78
UniProt O95084 (lysine site: K270) 2.67
LGALS3BP (lysine site: K427) (UniProt Q08380) 2.98

Lysine labeling ratio R10:1, active:
GNAI2 (lysine site: K313) (UniProt P04899) 1.06
ITGAV (lysine site: K535) (UniProt P06756) 1.58
GPC1 (lysine site: K383) (UniProt P35052) 1.73
UniProt Q15149 (lysine site: K4480) 1.74
PA2G4 (lysine site: K376) (UniProt Q9UQ80) 1.5
RPL10A (lysine site: K212) (UniProt P62906) 1.53
IGF1R (lysine site: K221) (UniProt P08069) 1.51
RDX (lysine site: K165) (UniProt P35241) 2
MSN (lysine site: K63) (UniProt P26038) 1.1
ANPEP (lysine site: K104) (UniProt P15144) 1.17
FAT4 (lysine site: K1675) (UniProt Q6V0I7) 1.93
IARS (lysine site: K375) (UniProt P41252) 1.66
ARHGDIA (lysine site: K52) (UniProt P52565) 1.66
LAMC1 (lysine site: K1567) (UniProt P11047) 1.42
IL6ST (lysine site: K335) (UniProt P40189) 0.692
UniProt Q00341 (lysine site: K510) 0.655
